The list is not random: actives were taken first. Their share in the collection is about 18%.
GCN5L2 inh – GCN5L2 (KAT2A) acetyltransferase inhibition. Q92830. GCN5L2 HAT assay, ThioGlo1 CoA-SH fluorescence. Potency, µM (titrated, usually from 58.9 µM), for inactives: at the highest dose activity change, negative = inhibition, most hits filed as inhibitors. 0.21% of 390,000 active
Target sequence (Q92830 whole entry, looked up): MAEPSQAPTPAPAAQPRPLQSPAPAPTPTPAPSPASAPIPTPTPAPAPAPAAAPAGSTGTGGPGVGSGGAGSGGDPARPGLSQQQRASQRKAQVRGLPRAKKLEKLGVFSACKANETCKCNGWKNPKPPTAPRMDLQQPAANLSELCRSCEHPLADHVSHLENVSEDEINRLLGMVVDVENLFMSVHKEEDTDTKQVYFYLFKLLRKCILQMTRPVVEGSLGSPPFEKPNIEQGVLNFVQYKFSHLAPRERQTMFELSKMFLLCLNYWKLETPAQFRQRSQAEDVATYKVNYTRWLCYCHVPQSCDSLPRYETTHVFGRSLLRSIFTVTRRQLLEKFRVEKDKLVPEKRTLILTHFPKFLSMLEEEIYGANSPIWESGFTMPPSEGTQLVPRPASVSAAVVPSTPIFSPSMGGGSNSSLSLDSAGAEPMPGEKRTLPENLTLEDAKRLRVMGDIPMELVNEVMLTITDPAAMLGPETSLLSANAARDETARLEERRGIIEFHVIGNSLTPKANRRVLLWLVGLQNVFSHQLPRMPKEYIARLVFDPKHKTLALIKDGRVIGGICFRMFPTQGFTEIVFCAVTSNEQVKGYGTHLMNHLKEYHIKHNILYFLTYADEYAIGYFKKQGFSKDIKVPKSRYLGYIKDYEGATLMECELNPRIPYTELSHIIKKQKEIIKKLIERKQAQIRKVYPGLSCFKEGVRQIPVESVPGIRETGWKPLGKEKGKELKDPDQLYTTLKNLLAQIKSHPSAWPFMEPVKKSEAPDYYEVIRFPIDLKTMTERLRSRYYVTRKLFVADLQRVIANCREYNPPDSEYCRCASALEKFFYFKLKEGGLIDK
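GCN5L2 (20 nM) in 50mM HEPES pH 7.5, 0.1mM EDTA, 0.01% Tween-20 preincubated 15 min with compounds at room temperature. Reaction started with H3(1-25) 75uM, acetyl-CoA 70uM, ThioGlo1 50uM; CoA-thiol fluorescence (Ex340/Em540) read at 0 and 20 min.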
VDR inhibitor – inhibitors of human vitamin D receptor. VDR-SRC2-3 peptide fluorescence polarization, 2 h. 0.93% of 400,000 active. Potency, µM, for inactives: max response, negative = inhibition, actives largely listed as inhibitors
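Fluorescence polarization assay of small-molecule disruption of VDR binding to coregulator peptide SRC2-3. Compounds and controls pin-transferred, then read after 2 h incubation at ambient room temperature.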
TDP1 block – blocks human tyrosyl-DNA phosphodiesterase 1; Potency, µM (highest dose often 130 µM), inactives show at the highest dose activity change, negative = inhibition, most hits filed as inhibitors; Q9NUW8; 0.28% of 350,000 active; recombinant TDP1, AlphaScreen DNA substrate cleavage; AID 485290; also: nearly all actives have a fitted effect of over 40% in size
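E. coli-derived human Tdp1, 1 nM final. Cpd preinc 15 min RT; substrate 15 nM final, 5 min RT; AS bead mix 10 ug/ml final, 10 min RT. Signal loss = tyrosine-FITC cleavage. No-enzyme wells = max signal.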
PLK1 PBD block – blocks phosphopeptide binding to human PLK1 polo-box domain; P53350; Plk1 PBD binding of FITC phosphopeptide, fluorescence polarization; Potency, µM, inactives show max response, negative = inhibition, usual class: inhibitors; 2.8% of 360,000 active; AID 720504; also: series mostly up to about 57 µM; nearly all actives have a fitted effect of over 65% in size
DT40 TDP1 CPT – growth inhibition of DT40 Tdp1-/-;hTDP1 cells with camptothecin (screen for TDP1 inhibitors); Potency, µM (top dose mostly 46.2 µM), inactives show at the top dose activity change, negative = growth inhibition, hits mostly inhibitors; chicken DT40 Tdp1-/-;hTDP1 cells + 20 nM CPT, ATP luminescence, 48 h; 12% of 420,000 active; AID 686979; also: nearly all actives have a fitted effect of over 55% in size
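Chicken DT40 Tdp1-/- cells complemented with human TDP1, 400 cells/well, exposed to compounds plus 20 nM camptothecin for at least 48 h at 37 C; viability read as ATP content by CellTiter-Glo luminescence.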
TDP1 cell noCPT – qHTS for Inhibitors of human tyrosyl-DNA phosphodiesterase 1 (TDP1): qHTS in cells in absence of CPT; DT40 Tdp1-/- hTDP1 cells, no CPT, ATP luminescence, 48 h; Potency, µM (highest dose often 46.2 µM), for inactives: top-dose activity change, negative = growth inhibition, actives largely listed as inhibitors; 15% of 420,000 active; AID 686978, 2013; also: nearly all actives have a fitted effect of over 55% in size
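Compound effects on proliferation are scored in DT40 Tdp1-/-;hTDP1 cells in the absence of CPT. ATP levels (CellTiter-Glo luminescence) are recorded after a ≥48 hr, 37 °C incubation.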
Active calls of the source: *; ? = inconclusive; nt = not tested or not shown; ! = not confirmed by another sample; [ ] = another dose, or the depositor's remark. Calls follow the shape of the dose curve; as a rule, active = well fitted curve in the direction sought with a large enough effect; inconclusive = small, poorly fitted or top-dose-only effect, or another doubt; inactive = no such curve, though single readings can be large; an effect the other way counts as inactive or inconclusive. % is scaled to controls: 0 for no effect and ±100 for the full control effect; potency is read from the fitted curve at half-maximal effect.

SMILES	GCN5L2 inh	VDR inhibitor	TDP1 block	PLK1 PBD block	DT40 TDP1 CPT	TDP1 cell noCPT
CCNC(=O)C1(C)CCCN(C(=O)c2cccnc2Oc2ccccc2)C1 (stereo not drawn)	nt	nt	nt	-0.6%	11.7%	-19.9%
COCCn1c(C)cc(C(=O)CSc2nnc3ccccn23)c1C	-3.8%	0.7%	2.0%	-4.5%	-4.0%	-2.4%
COc1ccc(N2CCN(C(=O)c3cc4cc(Cl)ccc4[nH]3)CC2)cc1	20.1%	-12.4%	nt	2.0%	?	?
COC[C@@H]1CCCN1c1ccc2c(c1)O[C@H](COCc1ccccc1)CN([C@H](C)c1ccccc1)S2(=O)=O	nt	nt	nt	-2.0%	?	20.6µM*
COc1cc2cc(C(=O)N3CCc4ccccc4C3)[nH]c2cc1OC	4.2%	-9.1%	2.9%	-14.1%	-4.3%	3.5%
Cn1c(=O)c2c(nc(NCc3ccccc3)n2Cc2ccc(Cl)c(Cl)c2)n(C)c1=O	-0.9%	-14.5%	nt	nt	8.2µM*	7.31µM*
Cc1c(C(=O)N(C)Cc2ccccc2)oc2ccc(S(=O)(=O)N3CCCC3)cc12	-17.6%	11.6%	4.1%	-9.7%	-21.8%	?
Fc1ccc(-c2csc3ncnc(Cl)c23)cc1	-1.4%	?	-7.0%	21.2µM*	?	?
Cc1cc(C)c2nc(NC(=O)c3ccc(OCC4CCCO4)cc3)sc2c1 (stereo not drawn)	1.8%	6.5%	2.7%	-0.9%	?	20.6µM*
N#Cc1cccc(S(=O)(=O)NCC(=O)OCC(=O)NCc2ccccc2)c1	1.7%	-15.7%	0.2%	5.8%	4.1%	12.6%
CC(=O)Nc1ccc(OC(=O)N2CCCC2)cc1	-15.4%	-5.4%	nt	2.6%	11.0%	2.0%
COc1ccc(C(=O)N2CCC(C(=O)N3CCN(c4ccc(OC)cc4)CC3)CC2)cc1	1.3%	-23.5%	-0.5%[0.0935 µM]	2.4%	?	?
COc1ccc(NC(=O)CN(C)C(=O)c2cn(-c3ccccc3)nc2-c2cccs2)cc1	-4.6%	?	2.8%[0.505 µM]	-10.5%	?	16.4µM*
CCOC(=O)Cn1c(CN2CCN(C(c3ccccc3)c3ccccc3)CC2)nc2c1c(=O)n(C)c(=O)n2C	-14.4%	2.9%	0.0%	-0.9%	?	23.1µM*
CCOc1ccc(C(C)(C)C)cc1S(=O)(=O)Nc1ccncc1	-6.2%	-10.6%	4.3%	2.8%	4.4%	10.0%
O=C(O)C1C2C=CC(O2)C1C(=O)Nc1ccc(S(=O)(=O)N2CCc3ccccc32)cc1 (stereo not drawn)	-16.8%	16.5%	0.0%	-12.2%	-21.9%	-9.9%
CC1(C2CCN(Cc3c[nH]c4ccccc34)CC2)NC(=O)N(CCN2CCOCC2)C1=O (stereo not drawn)	nt	nt	nt	nt	5.0%	-23.5%
O=C(N/N=C/c1ccncc1)c1ccc(OCc2ccccc2)cc1	-5.1%	4.3%	6.0%	1.4%	-24.6%	0.0%
CCOc1ccccc1NC1=C(OC)C(=O)C(Nc2ccccc2OCC)=C(OC)C1=O	nt	6.0%	nt	-0.1%	0.3%	?
CC(SC(C)C(=O)NN=Cc1cccc(Cl)c1)C(=O)NN=Cc1cccc(Cl)c1 (stereo not drawn)	nt	-19.7%	nt	5.0%	?	16.4µM*
C[C@H]1CN=C(N(C)C)N1CCC1CCCCC1	-3.0%	-8.3%	0.1%	0.4%	?	16.4µM*
Cc1ccc(/C=N\NC(=O)c2ccc3c(c2)OCO3)o1	-6.1%	3.8%	1.1%	-9.3%	7.1%	20.3%
CC(C)[C@H]1COCCS(=O)(=O)N1Cc1ccccc1-c1ccccc1	-4.9%	?	-2.1%[56.1 µM]	23.8µM*	?	?
CC(Oc1ccccc1)C(=O)Nc1nc(-c2ccccn2)cs1 (stereo not drawn)	-24.6%	7.2%	-4.2%	-24.6%	3.66µM*	3.26µM*
CC(C)[C@H]1COCCS(=O)(=O)N1Cc1ccccc1-c1ccc(C(C)(C)C)cc1	-9.7%	-4.4%	-2.3%[56.1 µM]	-5.6%	?	?
SMILES	GCN5L2 inh	VDR inhibitor	TDP1 block	PLK1 PBD block	DT40 TDP1 CPT	TDP1 cell noCPT
CSCCC1NC(=O)N(CC(=O)Nc2cccc3ccccc23)C1=O (stereo not drawn)	-4.5%	4.6%	-2.9%	-2.6%	-9.2%	1.6%
CCS(=O)(=O)Nc1ccc(C2=NN(C(=O)c3ccccc3)C(c3cccs3)C2)cc1 (stereo not drawn)	-8.3%	-18.1%	2.1%	-12.6%	23.1µM*	20.6µM*
Cc1ccccc1Nc1nc(NCc2ccco2)c2ccccc2n1	-6.5%	12.1%	10.5%	-11.5%	5.8µM*	3.66µM*
CCc1nnc(NC(=O)C2CCCN(C(=O)c3ccoc3)C2)s1 (stereo not drawn)	nt	-20.1%	nt	nt	-15.8%	0.6%
O=C(NCC1(c2ccccc2)CCOCC1)c1cccs1	7.8%	-2.8%	2.7%	-18.6%	3.1%	-18.0%
Cc1ccnc(NC(=O)CCC2CCCCC2)c1	-1.6%	-3.6%	-3.3%	-4.2%	-28.1%	-20.6%
CCCCC(=O)OC1=C(C(=O)c2ccccc2)N(C)S(=O)(=O)c2ccccc21	-17.1%	-13.9%	7.0%	nt	?	23.1µM*
O=C(c1ccc(Cl)cc1)C1CCCN(C(=O)/C=C/c2ccccn2)C1 (stereo not drawn)	-24.6%	-10.4%	8.5%	-4.1%	23.1µM*	20.6µM*
Cc1ccc2nc(NC(=O)C3CCN(S(=O)(=O)c4cccs4)CC3)sc2c1	-6.7%	3.5%	4.0%	-9.2%	23.1µM*	16.4µM*
Cc1ccccc1NC(=O)Cn1c(=O)n(Cc2ccco2)c(=O)c2cccnc21	-6.0%	-13.7%	-1.0%	nt	?	?
CC(C)c1ccc(CC(=O)N2CCC2(C)C(=O)NCC(C)(C)C)cc1 (stereo not drawn)	nt	nt	nt	0.1%	?	23.1µM*
O=C(N/N=C/c1ccc(N2CCOCC2)cc1)c1ccc(NS(=O)(=O)c2cccs2)cc1	-0.2%	-12.8%	-2.5%	?	2.2%	?
O=C(O)COc1ccccc1/C=N/NC(=O)COc1ccc(-c2ccccc2)cc1	16.8%	11.1%	3.1%	-15.6%	2.7%	29.1µM*
COCC(C)n1c(SCC(=O)Nc2sccc2C(N)=O)nc2ccccc2c1=O (stereo not drawn)	-6.0%	-11.7%	1.0%	0.4%	20.6µM*	7.31µM*
O=C(Nc1ccccc1)c1cc(C2CCCCN2C(=O)c2ccc3c(c2)CCO3)on1 (stereo not drawn)	nt	nt	nt	3.2%	23.1µM*	18.4µM*
O=C(CCn1cnc2ccccc21)N/N=C/C=C/c1ccccc1	4.5%	-8.7%	nt	-1.9%	11.7%	-1.1%
COC(=O)c1ccc2nc(-c3ccc(C#N)cc3)c(Cc3cccc(F)c3)n2c1	nt	nt	nt	-3.9%	14.6µM*	18.4µM*
COc1ccc(S[C@@H](CCN2CC[C@H](O)CCC2=O)c2ccccc2)cc1	-2.9%	-1.0%	5.5%	-13.9%	?	?
Cc1cc2nc3c(=O)[nH]c(=O)nc-3n(C)c2cc1C=O	28.2µM*	-29.0%	7.1%	nt	nt	nt
O=C(CCN1CCOCC1)N1CCCC(Nc2cccc(F)c2)C1 (stereo not drawn)	-22.8%	-1.6%	-7.4%	-0.2%	-16.0%	0.1%

Source: PubChem (National Center for Advancing Translational Sciences (NCATS))
